Source: PubChem BioAssay AID1568 (National Center for Advancing Translational Sciences (NCATS), 2009)
Records with an inconclusive call do not appear. A call without a number means that no potency is given here. Calls of active or inactive are those of the source. Calls follow the shape of the dose curve; as a rule, active = well fitted curve in the direction sought with a large enough effect; inconclusive = small, poorly fitted or top-dose-only effect, or effect the other way, or another doubt; inactive = no such curve, though single readings can be large or run the other way.

Assay: Cell Viability Secondary Assay to Characterize qHTS Inhibitors of the Interaction of Thyroid Hormone Receptor and Steroid Receptor Coregulator 2
Settings: cell viability counter-screen, qHTS titration; series mostly up to 29.9 µM
Source text: NIH Molecular Libraries Probe Production Network [MLPCN]
NIH Chemical Genomics Center [NCGC]
Assay Provider: R. Kip Guy, St. Jude Children's Research Hospital
Thyroid receptor (TR) regulates many homeostatic processes including basal metabolism, cardiovascular function, body weight, and lipid trafficking. TR modulators are potential therapeutics for obesity and hyperlipidemias but current thyroid analogs have undesirable side effects, particularly cardiac stimulation. This secondary assay characterized selected actives identified in the qHTS for Inhibitors of the Interaction of Thyroid Hormone Receptor and Steroid Receptor Coregulator 2. The human follicular thyroid carcinoma cell line WRO (kindly provided by Dr. M. D. Ringel) stably expresses TRbeta and a luciferase reporter gene fused to TR response element. The effect of compounds on the viability of these cells was assessed by measuring ATP levels. Compounds that reduce cell viability are likely cytotoxic.
NCGC Assay Protocol Summary:
Cells were maintained in RPMI 1640 culture medium supplemented with 10% heat-inactivated FBS, 0.33 mg/ml hygromycin, 0.33 mg/ml geneticin, 50 units/ml penicillin, 50 ug/ml streptomycin. Cells were harvested and resuspended at 330,000 cells/ml in assay medium (50% DMEM 50% F-12 medium without Phenol-Red (Cellgro #16-405-CV), L-glutamine, 10% heat inactivated and charcoal treated FBS, 100 uM non-essential amino acid, 50 units/ml penicillin, 50 ug/ml streptomycin). Cells were dispensed at 10,000 cells/30 ul/well into 384 well plates (Corning 3917) and incubated 12 h at 37 C and 5% CO2. Compounds and T3 (100nM final concentration) were added using a pin tool and plates were incubated 16 h incubation at 37 C and 5% CO2. Following incubation, plates were equilibrated at ambient temperature for 30 min, 20 ul of CellTiter-Glo (Promega) was added and luminescence was detected by an EnVision (PerkinElmer).
For CCOc1ccc(C2=Cc3cc(OC)c(OC)cc3C(=C(Cl)Cl)O2)cc1, the Potency was “inactive”. For O=C(NNc1cc(N2CCOCC2)nc(N2CCOCC2)n1)c1ccc([N+](=O)[O-])cc1, the Potency was “inactive”. With Oc1ccc2ccccc2c1/C=N/c1nc2c(s1)CCCC2 the Potency was “inactive”. In the case of CCc1ccc2c(c1)c1nc(C)sc1n2CC, the Potency is reported as “inactive”. For COc1ccc2c(c1)-c1nc(/N=C/c3c(O)ccc4ccccc34)sc1CC2, the Potency was “inactive”. In the case of COc1cc(C(c2c(C)[nH][nH]c2=O)c2c(C)[nH][nH]c2=O)ccc1OC(=O)c1ccccc1OC, the Potency is reported as “inactive”. With CCOc1cc(C(c2c(C)[nH][nH]c2=O)c2c(C)[nH][nH]c2=O)ccc1OS(=O)(=O)c1ccc(C)cc1 the Potency was “inactive”. In the case of CC1=NN(c2ccc(F)cc2)C(=O)C1C(c1cccc(O)c1)c1c(C)[nH]n(-c2ccc(F)cc2)c1=O (stereo not given), the Potency is reported as “inactive”. With Nc1cnccc1C(=O)O the Potency was “inactive”. With Cc1cc2ccccc2n1CCNC(=O)C(C)Oc1ccccc1 (stereo not given) the Potency was “inactive”. In the case of Cc1cc(C)cc(OCC(=O)NCCc2nc3ccccc3[nH]2)c1, the Potency is reported as “inactive”. For Cc1cccc(S(=O)(=O)c2cn(Cc3ccccc3)c3cc(N4CCC(C)CC4)c(F)cc3c2=O)c1, the Potency was “inactive”. For COc1cc(C(c2c(C)[nH][nH]c2=O)c2c(C)[nH][nH]c2=O)ccc1OC(=O)c1cccc(C)c1, the Potency was “inactive”. With C=CCNC(=O)/C(C#N)=C\c1cc(Cl)c(OCC)c(OC)c1 the Potency was “inactive”. With CC(NC(=O)Nc1ccc(O)cc1)(C(F)(F)F)C(F)(F)F the Potency was “inactive”. In the case of N#Cc1c(NC(=O)c2ccccc2Cl)n(Cc2ccccc2)c2nc3ccccc3nc12, the Potency is reported as “inactive”. In the case of Cc1nc2c3cc(F)ccc3n(Cc3ccccc3F)c2s1, the Potency is reported as “inactive”. For O=c1cc(C23CC4CC(CC(C4)C2)C3)[nH][nH]1, the Potency was “inactive”. In the case of Cc1c(C#N)c(O)n(CCO)c(=O)c1N=Nc1ccc2c(c1)COC2=O, the Potency is reported as “inactive”. For CS(=O)(=O)c1ccc(C(=O)OCC(=O)NC(=O)C2CCCCC2)cc1[N+](=O)[O-], the Potency was “inactive”. For CCN(C(=O)C1CCCN(c2ncnc3onc(-c4ccc(F)cc4)c23)C1)c1ccccc1 (stereo not given), the Potency was “inactive”. For CCOc1cc(N2CCOCC2)c(OCC)cc1NC(C)C(=O)N1CCN(CC)CC1 (stereo not given), the Potency was “inactive”. In the case of CCCCCCN=CC1=C(O)CC(C)(C)CC1=O, the Potency is reported as “inactive”. With CCOC(=O)C(NC(=O)Nc1ccc(O)cc1)(c1ccccc1)C(F)(F)F (stereo not given) the Potency was “inactive”. In the case of C=CCNC(=O)/C(C#N)=C/c1c(C)nn(-c2ccc(Cl)cc2)c1Cl, the Potency is reported as “inactive”. For COc1ccc(CN2C(=O)Cc3c2nc(N)c2c(N)nc(N4CCCCC4)c(C#N)c32)cc1, the Potency was “inactive”. For Cc1ccc2c(CC(=O)Nc3c(C(=O)c4ccc(F)cc4)oc4ccccc34)coc2c1C, the Potency was “inactive”. With Oc1ccc2ccccc2c1/C=N/c1nccs1 the Potency was “inactive”. For CCOC(=O)c1cnc2nc(NCc3ccc(OC)c(OC)c3)[nH]n2c1=O, the Potency was “inactive”. For O=C(O)/C=C/C(=O)Nc1ccc(OC(F)(F)F)cc1Br, the Potency was “inactive”. For C=CCSc1nnc2n(-c3ccccc3OC)c(=O)c3c4c(sc3n12)CCC4, the Potency was “inactive”. With Cc1ccc(-c2nc(S(=O)(=O)c3ccc(F)cc3)c(SCC(=O)NCC3CCCO3)o2)cc1 (stereo not given) the Potency was “inactive”. With Nc1cc(N)c(OCC(F)(F)F)cc1OCC(F)(F)F the Potency was 14.1 µM (active). With O=C(O)/C=C/C(=O)Nc1ccc(SC(F)(F)C(F)(F)C(F)(F)F)cc1 the Potency was “inactive”. With COc1ccc(C(=O)Oc2ccc(C(c3c(C)[nH][nH]c3=O)c3c(C)[nH][nH]c3=O)cc2OC)cc1 the Potency was “inactive”. With COc1ccc2ccc3c(c2c1)N=CC1(O3)N(C)c2ccccc2C1(C)C (stereo not given) the Potency was “inactive”. For Cc1nnc(SCC(=O)Nc2ccc(N(C)C)cc2)[nH]c1=O, the Potency was “inactive”. For CCSc1ncc(Cl)c(C(=O)Nc2nc3ccc(OC)cc3s2)n1, the Potency was “inactive”. For CN1CCc2ccc3c4c2[C@]1(C)Cc1cccc(c1-4)OCO3, the Potency was 8.91 µM (active). For Cn1c(-c2ccc(=O)[nH]c2)nc2ccccc21, the Potency was “inactive”.
